According to PubChem BioAssay AID504339 (National Center for Advancing Translational Sciences (NCATS), 2011):
Among all 390,000 compounds or so, about 17,000 (4.4%) were called active. Where a call stands in place of a potency, no number is given. Inconclusive results (about 8%) are left out. Calls come from the whole dose curve; as a rule, active = well fitted inhibition curve with a large enough effect; inconclusive = small, poorly fitted or top-dose-only effect; inactive = no such curve, though single readings can be large or run the other way. The sample as a whole holds a higher share of actives than the screen did.

target: Lysine-specific demethylase 4A (Homo sapiens) (UniProt O75164); experiment: qHTS Assay for Inhibitors of JMJD2A-Tudor Domain; conditions: AlphaScreen JMJD2A-Tudor / H3K4me3 peptide binding; series mostly up to 114 µM; note: nearly all actives have a fitted effect of over 50% in size
Sequence (O75164 whole entry, looked up, the tested form may be a part): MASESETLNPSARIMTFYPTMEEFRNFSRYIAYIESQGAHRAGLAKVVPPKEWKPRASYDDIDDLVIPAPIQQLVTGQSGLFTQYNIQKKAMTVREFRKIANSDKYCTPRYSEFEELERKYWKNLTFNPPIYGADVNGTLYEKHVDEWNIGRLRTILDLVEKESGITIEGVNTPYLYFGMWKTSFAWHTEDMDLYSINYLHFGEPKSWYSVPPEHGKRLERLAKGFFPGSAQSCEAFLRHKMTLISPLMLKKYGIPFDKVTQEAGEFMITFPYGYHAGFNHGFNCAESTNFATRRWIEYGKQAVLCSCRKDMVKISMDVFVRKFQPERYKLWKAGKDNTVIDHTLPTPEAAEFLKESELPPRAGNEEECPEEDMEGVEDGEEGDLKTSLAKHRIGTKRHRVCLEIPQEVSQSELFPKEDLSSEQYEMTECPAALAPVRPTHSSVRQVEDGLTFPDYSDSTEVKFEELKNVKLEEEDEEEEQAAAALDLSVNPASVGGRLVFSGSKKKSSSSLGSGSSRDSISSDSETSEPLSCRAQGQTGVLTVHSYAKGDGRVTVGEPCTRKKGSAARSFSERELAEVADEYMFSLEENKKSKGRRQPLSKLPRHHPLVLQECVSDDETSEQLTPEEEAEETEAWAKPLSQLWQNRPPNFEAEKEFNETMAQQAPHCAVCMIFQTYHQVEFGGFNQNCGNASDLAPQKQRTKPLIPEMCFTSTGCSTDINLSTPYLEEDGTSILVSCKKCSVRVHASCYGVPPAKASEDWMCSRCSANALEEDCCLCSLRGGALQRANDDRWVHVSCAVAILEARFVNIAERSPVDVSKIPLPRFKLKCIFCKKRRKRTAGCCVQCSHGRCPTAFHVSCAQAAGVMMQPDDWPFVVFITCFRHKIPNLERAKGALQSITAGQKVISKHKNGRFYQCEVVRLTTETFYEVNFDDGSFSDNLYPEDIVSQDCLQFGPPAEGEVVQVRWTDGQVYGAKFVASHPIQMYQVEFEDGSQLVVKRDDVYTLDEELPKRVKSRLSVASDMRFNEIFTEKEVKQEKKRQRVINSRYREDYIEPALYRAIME
Potency is the fitted concentration of half-maximal effect.

Row | SMILES | Potency | activity change, negative = inhibition
1 | CC(=O)N1c2ccccc2CC1C(=O)N1CCN(c2ccc(F)cc2)CC1 (configuration not stated) | inactive | 
2 | Cc1ccccc1-c1nc2cc(NC(=O)c3cccc(OCCC(C)C)c3)ccc2o1 | inactive | 
3 | COC(=O)C1=C(c2ccccc2)c2ccccc2S(=O)(=O)N1CC(=O)Nc1ccccc1C(F)(F)F | inactive | 
4 | Cc1ccccc1CNC(=O)CCc1cn(Cc2ccccc2C)c2ccccc12 | inactive | 
5 | O=C(CSc1nnc(-c2ccccc2F)o1)Nc1cccc(C(F)(F)F)c1 | inactive | 
6 | COc1ccc(Cn2c(C(=O)O)c(CNCc3cccc(OC)c3)c3ccc(C)cc32)cc1 | inactive | 
7 | Cc1cc(N2C(=O)C(O)=C(C(=O)c3ccc(C)o3)C2c2ccc(OCc3ccccc3)cc2)no1 (configuration not stated) | 44.7 µM (active) | 
8 | Cc1ccccc1CN1C[C@@H]2C[C@@H](c3ccc4nsnc4c3)N3CCC[C@@]23C1=O | inactive | 
9 | CC(=O)N1c2ccc(S(=O)(=O)N3CCCCCC3)cc2CC1C(=O)NCc1ccccc1C (configuration not stated) | inactive | 
10 | CCOC(=O)c1c(C)[nH]c(C)c1S(=O)(=O)N1CCC(C(=O)Nc2ccc(C)c(Cl)c2)CC1 | inactive | 
11 | CC(C)(C)c1ccc(C(=O)NCC(c2ccco2)S(=O)(=O)c2ccc(F)cc2)cc1 (configuration not stated) | inactive | 
12 | CCOc1ccccc1CNC(=O)Nc1cn(CC(C)C)c(=O)c2ccccc12 | inactive | 
13 | O=C(Oc1ccc(-c2nc(-c3ccccn3)no2)cc1)c1ccccc1 | inactive | 
14 | O=C(Cn1cc(C(F)(F)F)ccc1=O)N/N=C/c1ccc(Cl)cc1Cl | inactive | 
15 | COC(=O)c1ccc(NC(=O)CCc2c(C)nc3c(c(C)nn3-c3ccc(C)cc3)c2C)cc1 | inactive | 
16 | CC1Cc2cc(/C(O)=C3\C(=O)C(=O)N(Cc4cccnc4)C3c3ccccc3F)ccc2O1 (configuration not stated) | inactive | 
17 | O=C(COc1ccc(Cl)cc1Cl)N/N=C/c1ccccn1 | inactive | 
18 | CC(C)NC(=O)c1nn(-c2ccccc2F)nc1CO | inactive | 
19 | CNc1ccc(NC(C)=O)cc1[N+](=O)[O-] | inactive | 
20 | Cc1cccc(OCC(=O)NCC(=O)N/N=C/c2ccc(N(C)C)cc2)c1 | inactive | 
21 | Cc1ccc(-c2n[nH]c(=S)n2/N=C/c2cc3c(cc2[N+](=O)[O-])OCO3)cc1 | 10 µM (active) | 
22 | O=S(=O)(c1ccc2c(c1)OCCO2)N1CCN(S(=O)(=O)c2cc(F)ccc2F)CC1 | inactive | 
23 | Cc1ccc(Nc2nc3ccccc3nc2-n2nc(C)cc2C)c(Cl)c1 | inactive | 
24 | C=CCCC(=O)Nc1nc(C)c(-c2csc(Nc3ccc(Cl)cc3)n2)s1 | 63.1 µM (active) | 
25 | CCn1c(SCC(=O)NC2CCCC2)nnc1-c1ccoc1C | inactive | 

Row | SMILES | Potency | activity change, negative = inhibition
26 | COc1ccc(Nc2nc(-c3cccnc3)nc3ccccc23)cn1 | 31.6 µM (active) | 
27 | O=C(N/N=C/c1ccccn1)c1cccc(NC(=O)c2ccc(Cl)cc2)c1 | inactive | 
28 | Cc1cc(C)cc(N(CC(=O)NC2CCCC2)C(=O)CCC(=O)Nc2nccs2)c1 | inactive | 
29 | O=C(NCCc1ccccc1)c1ccc2c(c1)N(Cc1ccccc1)C(=O)c1ccccc1S2(=O)=O | inactive | 
30 | O=C(CCN1CCc2ccccc2C(O)(c2ccccc2)C1)c1ccc2c(c1)OCCO2 (configuration not stated) | 79.4 µM (active) | 
31 | Oc1ccccc1CN1CCN(C(c2ccccc2)c2ccccc2)CC1 | 56.2 µM (active) | 
32 | COc1cc(NC(=O)CCn2nc(C)cc2C)cc(OC)c1OC | inactive | 
33 | Cc1ccccc1CS(=O)(=O)CC1Nc2ccc(C(=O)NCc3ccc(Cl)cc3)cc2NC1=O (configuration not stated) | inactive | 
34 | Cc1ccc(N2CCN(C(=O)CCc3c(C)nc4c(c3C)c(=O)n(C)c(=O)n4C)CC2)c(C)c1 | inactive | 
35 | CCN(CC)c1nc(C#N)nc(OC)n1 | inactive | 
36 | Cc1cc(C)n2ncc(C(=O)Nc3cccc(C#N)c3)c2n1 | inactive | 
37 | N#Cc1c(C(F)(F)F)cc(-c2ccc(Cl)cc2)nc1SCC(=O)O | inactive | 
38 | Oc1ccc2ccccc2c1N=Nc1nccs1 | 5.62 µM (active) | 
39 | c1ccc2c(CNn3cnnc3)cccc2c1 |  | 0% [at 11.4 µM] (inactive)
40 | Cc1ccc(-c2nc3cccc(C)n3c2Nc2ccc3c(c2)OCCO3)cc1 | 11.2 µM (active) | 
41 | CCOc1ccc(C2C(=O)N(C3CCCCC3)CC(=O)N2CCC2=CCCCC2)cc1OC (configuration not stated) | inactive | 
42 | O=C(c1cccc(Br)c1)N1CCN(Cc2cc(=O)n3nc(-c4ccccc4)sc3n2)CC1 | inactive | 
43 | Brc1ccc2c(c1)NC(c1cccnc1)=NC(c1ccccc1)=N2 | inactive | 
44 | Oc1ccc(N=Nc2nccs2)c(O)c1 | 35.5 µM (active) | 
45 | COc1ccc(CNc2nc(-c3ccc(Cl)cc3)cc(C(F)(F)F)n2)cc1 | inactive | 
46 | CCOC(=O)C1CCCN(C(=O)c2ccc(-n3ccc4ccccc43)s2)C1 (configuration not stated) | inactive | 
47 | Cn1nnnc1SCCNCc1ccc(Cl)c(Cl)c1 | inactive | 
48 | CC1=C(C(=O)Nc2ccccc2)C(c2ccc(C)cc2)n2nc(SCc3ccccc3C)nc2N1 (configuration not stated) | inactive | 
49 | CCCCn1c(CNC(=O)C23CC4CC(CC(C4)C2)C3)nnc1SCC(=O)Nc1ccc(C)cc1 | inactive | 
50 | CCN1CCN(C(c2cccnc2)c2cc(Cl)c3cccnc3c2O)CC1 (configuration not stated) | 17.8 µM (active) | 

Row | SMILES | Potency | activity change, negative = inhibition
51 | CCCCc1ccc(NC(=O)NCc2cccnc2)cc1 | inactive | 
52 | Cc1ccc(NC(=O)CCN2C(=O)c3ccccc3C2=O)cc1C | inactive | 
53 | CCOc1ccc(CC(=O)NCCc2csc3nc(-c4ccccc4F)nn23)cc1 | inactive | 
54 | CCOC(=O)C1CCC(CN(Cc2ccc(OC)cc2)S(=O)(=O)c2ccc(F)c(C(=O)Nc3cc(C)ccc3C)c2)CC1 (configuration not stated) | inactive | 
55 | O=C1CC[C@@H]2CC3(C[C@@H]4CCN1[C@H]24)Nc1cc([N+](=O)[O-])ccc1NC3=NC1CCCCC1 (some centres not stated) | inactive | 
56 | O=C(CSc1nccn1Cc1ccc(Cl)cc1)NCc1ccccc1 | inactive | 
57 | CCNCCC(=O)N1c2ccccc2Sc2ccc(NC(=O)OCC)cc21 | inactive | 
58 | O=C1c2ccccc2C(=O)N1c1ccc(S(=O)(=O)N2CCOCC2)c2ccccc12 | inactive | 
59 | Cc1ccc(NC(=O)c2cn3c4c(ccc(Cl)c4c2=O)OC(C)C3)cc1C (configuration not stated) | inactive | 
60 | NCC(=O)c1cccc2ccc[n+]([O-])c12 | inactive | 
61 | Cc1ccc(OCCCCN2CCCCC2)c(Br)c1 | 0.794 µM (active) | 
62 | C=CCNC(=S)N/N=C/c1ccc(C)s1 | inactive | 
63 | CCOc1ccc(NC(=O)C2CCN(S(=O)(=O)c3cc(-c4noc(C)n4)ccc3C)CC2)cc1 | inactive | 
64 | Cc1ccc(OCC(=O)OCc2cc(=O)n3nc(C4CC4)sc3n2)cc1 | inactive | 
65 | CC(=O)c1ccc(NC(c2ccc(F)cc2)c2nnc(-c3ccccc3)o2)cc1 (configuration not stated) | inactive | 
66 | Cc1nc(N2CCOCC2)c2c(C(=O)NCc3cccc(Cl)c3)c(C)oc2n1 | inactive | 
67 | O=[S+]([O-])(c1ccc2c(c1)OCCO2)N1CCN([S+](=O)([O-])c2c(Cl)cc(Cl)cc2Br)CC1 | inactive | 
68 | COc1ccc(NC(=O)C(=O)NCc2ccco2)cc1 | inactive | 
69 | CC(=O)NNc1cc(=O)c2c(=O)n(C)c(=O)n(C)c2[nH]1 | 10 µM (active) | 
70 | Cc1ccccc1C(=O)Nc1ccc(N2CCCCCC2)cc1 | 14.1 µM (active) | 
71 | Cc1ccc(-n2ncc(C(=O)N(C)Cc3ccccc3)c2-n2cccc2)cc1 | inactive | 
72 | CCOC(=O)C(Sc1ncc(C#N)c(N)n1)C(C)C (configuration not stated) | 44.7 µM (active) | 
73 | CC(=O)N1CCN(c2ccc(NCc3ccc(C(C)C)cc3)cc2)CC1 | 44.7 µM (active) | 
74 | COc1ccc(N2C(=O)CSC23C(=O)N(Cc2cccc(F)c2)c2ccccc23)cc1Cl (configuration not stated) | inactive | 
75 | CCN(CC)S(=O)(=O)c1ccc2c(c1)N(CC(=O)NCc1ccccc1)C(=O)CS2 | inactive | 

Row | SMILES | Potency | activity change, negative = inhibition
76 | Cc1[nH]c2ccccc2c1C(c1ccccc1)c1cccs1 (configuration not stated) | inactive | 
77 | Cc1ccc(C)c2sc(NC(=O)c3ccc(S(=O)(=O)N4CCCC4)cc3)nc12 | inactive | 
78 | O=S(=O)(c1cccs1)N1CCN(CCOc2ccccc2)CC1 | inactive | 
79 | COc1ccc(-c2nc3ccccc3o2)cc1NC(=O)c1cc([N+](=O)[O-])ccc1N1CCOCC1 | inactive | 
80 | Cc1ccccc1CNC(=O)CSc1nnc(C)c2c(C)n(-c3ccccc3)nc12 | inactive | 
81 | CN(Cc1ccccc1)C(=O)c1cn(C)c2ccc(S(=O)(=O)N3CCCCC3)cc2c1=O | inactive | 
82 | CC(C)(C)N(CC#CCC(O)(c1ccccc1)C1CCCC1)CCO (configuration not stated) | 50.1 µM (active) | 
83 | O=C(Cn1c(=O)n(-c2ccc(F)cc2)c(=O)c2sccc21)Nc1cccc(C(F)(F)F)c1 | inactive | 
84 | C/C(=N/NC(=O)C1COc2ccccc2O1)c1ccco1 (configuration not stated) | inactive | 
85 | Nc1ccc2c(c1)C(=Cc1cccnc1)c1ccccc1-2 | 35.5 µM (active) | 
86 | O=C(CN1C(=O)c2ccc([N+](=O)[O-])cc2C1=O)Nc1nnc(C2CC2)s1 | 79.4 µM (active) | 
87 | Cc1cc(C)n(-c2nnc(N3CCN(c4ccccc4)CC3)nn2)n1 | 50.1 µM (active) | 
88 | CN(C)S(=O)(=O)c1ccc(C(=O)N(Cc2cccnc2)c2nc3c(F)cc(F)cc3s2)cc1 | inactive | 
89 | CCOC(=O)c1ccc(NC(=O)CS(=O)(=O)c2cn(CC)c3ccccc23)cc1 | 79.4 µM (active) | 
90 | COc1ccc(-n2c(=O)c3ccccc3n(Cc3ccccc3Cl)c2=O)cc1 | inactive | 
91 | O=C(C1CCC1)N1CCN(c2ccccc2)CC1 | inactive | 
92 | COc1cccc(-n2ccn(CC(=O)NCc3ccc(C)cc3)c(=O)c2=O)c1 | inactive | 
93 | COc1ccc(NC(=O)NCc2ccc3c(c2)OCO3)c(OC)c1 | inactive | 
94 | Cn1c(=O)c2c(nc(SCC(=O)Nc3ccc(F)cc3)n2Cc2ccc(Cl)cc2)n(C)c1=O | inactive | 
95 | Cc1ccccc1NC(=O)CN1C(=O)C(C)(C)c2ccccc21 | inactive | 
96 | COc1ccc(-c2cc(-c3nc(-c4cc(OC)c(OC)c(OC)c4)no3)[nH]n2)c(OC)c1 | inactive | 
97 | O=C(c1ccc(CSc2ccccc2)cc1)N1CCCCCC1 | inactive | 
